# Screens deposited in PubChem by University of Kansas High Throughput Screening Laboratory.
# Pf apPOL block = Pf-apPOL DNA polymerase inhibition; Recombinant Pf-apPOL, molecular beacon fluorescence, 1.5 h; inhibition, % at 10 µM; 0.25% of 210,000 active; AID 1794808
# mHTT-CaM PPI inh = inhibitors of human mutant huntingtin-calmodulin interaction; AID 1671202; 3.6% of 190,000 active; inhibition, % at 15 µM; AlphaScreen His-mHTT/GST-CaM binding, luminescence; P42858;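 note: 0% = both proteins with DMSO and 100% = one protein alone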
# An asterisk follows results filed as active; i = inactive; nt = not tested or not shown; ! = a repeat was not active. The list is not random: actives were taken first. Their share in the collection is about 3.5%. Cut-off read from the data, not from the text of the source: active = inhibition above about 50%; inactive = the rest.
SMILES,Pf apPOL block,mHTT-CaM PPI inh
CCN(CC)c1ccc(/C=C2/C(=O)N(c3ccc(Cl)c(C(=O)O)c3)N=C2C)cc1,-2,59*
CCCOc1ccc(Cc2c(C)[nH]c(=O)[nH]c2=O)cc1,-4,-10
Cc1cccc(CN2c3cc(C(=O)NCCN4CCN(C)CC4)ccc3OCC2C)c1 (stereo not drawn),-4,5
COc1cc(C2CC(=O)Oc3c(C(CCN4CCOCC4)c4ccc(N(C)C)cc4)c(OC)cc(OC)c32)cc(OC)c1OC (stereo not drawn),-4,65*
CSc1ccc(N2CC(c3nnc(NC(=O)Cc4cccs4)o3)CC2=O)cc1 (stereo not drawn),-3,14
c1ccc(CN2CCCC(OCc3nc(-c4cnccn4)no3)C2)nc1 (stereo not drawn),-3,3
Cc1ccc([C@H]2C[C@H](O)[C@@H](n3cc(-c4ccc(F)cc4)nn3)CN2C(=O)C2CCCCC2)cc1,0,74*
CCn1c(=O)n(CC(=O)NCc2cccnc2)c(=O)c2ccccc21,-5,-5
Cc1ccc(CN2C(=O)C(=O)c3cc(Cl)ccc32)cc1,-7,62*
CC1=C(C#N)C(=O)N(CC(C)O)C(=O)/C1=C\c1ccc(-c2ccc(Cl)cc2)o1 (stereo not drawn),-13,22
COc1ccc(NC(=O)CN2C(=O)C(c3ccccc3)=NC23CCC(C)CC3)cc1Cl (stereo not drawn),-7,15
CNC(=O)N1CCCC(c2cccc(C(=O)N3CCN(c4ccccc4C)CC3)c2)C1 (stereo not drawn),-7,39
COc1nccnc1NC1CCN(C(=O)C2(c3ccccc3)CC2)CC1,-5,2
CCCOc1nccnc1NC1CCN(C(=O)c2ccnn2C)CC1,-2,6
COC(=O)c1ccc(Oc2c(C)oc3c4c(ccc3c2=O)OCN(Cc2ccccn2)C4)cc1,-36,100*
Cc1cccc(C(=O)N2CCc3c(c(C(=O)NCc4ccc(Cl)cc4)nn3C)C2)c1,23,91*
Clc1ccc2c(c1)C1CC(c3cccs3)=NN1C1(CCCC1)O2 (stereo not drawn),-6,78*
OC(CNCCOc1ccccc1)Cn1c2ccccc2c2ccccc21 (stereo not drawn),nt,85*
N#CC1=C(N)N(c2ccccc2)C2=C(C(=O)CCC2)C1c1cccs1 (stereo not drawn),-10,30
CC(=O)N1CCc2cc(Br)cc(S(=O)(=O)CCC(=O)NC3CCCC3)c21,4,-4
O=C(NC(Nc1ccccc1)C(Cl)(Cl)Cl)c1ccc(Cl)cc1 (stereo not drawn),-2,16
CC(=O)N1CCc2cc(Br)cc(S(=O)(=O)N3CCC4(CC3)OCCO4)c21,-2,7
O=S(=O)(Nc1ccccc1F)c1ccc2[nH]c3c(c2c1)CCCC3,-6,56*
COc1ccccc1N=Cc1ccc(O)c2c1OC(N)=C(C#N)C2c1cccc([N+](=O)[O-])c1 (stereo not drawn),-8,77*
CNC(=O)C(=O)NCCN1CCN(C(=O)c2ccccc2Cl)CC1,-6,-2
SMILES,Pf apPOL block,mHTT-CaM PPI inh
O=C(c1n[nH]c2ccccc12)N1CCc2nc3cc(-c4ccccc4Cl)[nH]n3c(=O)c2C1,21,89*
CN(Cc1ccccc1)Cc1c(O)ccc2c1OC(=Cc1ccc3c(c1)OCO3)C2=O,-1,20
Cc1occc1C(=O)Nc1ccc(I)cc1C(=O)O,10,60*
Cc1cc(C)nc(Nc2nc(CC(=O)NCc3ccccn3)cs2)n1,-4,13
O=C(Nc1cc(-c2ccco2)nn1CCO)c1ccc(S(=O)(=O)N2CCOCC2)cc1,8,26
O=C(CN1CCN(c2ccccn2)CC1)Nc1ccc(Cl)c(C(F)(F)F)c1,-3,31
COc1ccc2[nH]cc(CCN3CC(C(=O)Nc4ccc(C)cc4C)CC3=O)c2c1 (stereo not drawn),-3,12
COc1ccc(C2/C=C\CC(OCc3ccccc3)CC(=O)N2Cc2cccc(F)c2)cc1 (stereo not drawn),-7,100*
CCOc1ccc(C(=O)N2CCC(c3noc(-c4ccccc4C)n3)CC2)cc1OCC,-4,11
Cc1ccc(C(=O)N2CCCC(c3nc(CNC(=O)C4CC4)cs3)C2)cc1 (stereo not drawn),-1,10
COc1ccc(-c2oncc2-c2ccc3c(c2)OCCO3)c(O)c1,1,10
O=C(Cc1ccsc1)N1CCC(n2c(-c3ccco3)nc3cccnc32)C1 (stereo not drawn),12,6
Cn1nc(C(=O)NCc2ccccc2)c2c1CCN(C(=O)CC1CCCC1)C2,-3,71*
COc1ccc(C(=O)N2CC3CC2CC3NC(=O)c2cccs2)cn1 (stereo not drawn),-3,-1
CCCCC1(C)OC(=O)C(=Cc2ccc(N(CC)CC)cc2)C(=O)O1 (stereo not drawn),4,3
O=C(Nc1cccc2ccc(-n3ccnc3)nc12)c1ccccc1Cl,1,62*
Cc1nc(N2CCOCC2)c2c(C)c(C(=O)Nc3ccc([N+](=O)[O-])cc3C)sc2n1,-5,52*
COc1cc(OC)c(OC)cc1CN1CCN(c2ccccc2OC)CC1,-6,-1
CN(C)c1cccc(C(=O)N2CCC(CCOCc3cccc(F)c3)CC2)c1,-6,48
CC(=O)NC1(C(Cl)(Cl)Cl)Oc2ccc(C(C)(C)C)cc2O1 (stereo not drawn),1,8
CC1CC=C2C(C#N)=C(N)C(C#N)(C#N)C(c3cccc(Cl)c3)C2C1 (stereo not drawn),0,70*
O=C1C(Nc2cccc(I)c2)=C(N2CCOCC2)C(=O)c2ccccc21,20,86*
CCCC(=O)N1CCCC(c2ccnc(Nc3ccc(F)cc3)n2)C1 (stereo not drawn),-4,2
N#CC1=C(N)Oc2nc[nH]c(=O)c2C1c1ccsc1 (stereo not drawn),nt,-6
CCCOc1ccc(C=Nc2ccc(S(=O)(=O)Nc3ccccn3)cc2)cc1,-5,-5
SMILES,Pf apPOL block,mHTT-CaM PPI inh
OCCSc1nnc(COc2ccc(Br)cc2)n1-c1ccccc1,-20,57*
CCOc1cc(/C=C2/C(=O)ON=C2C)ccc1OCc1cccc(Cl)c1,-6,99*
O=C1N=C(c2ccccc2)S/C1=C/c1ccc2c(c1)OCO2,1,-3
CC(=O)c1ccc(N2CCN(Cc3cccs3)CC2)cc1,-4,-2
CC(C)CN1CCn2cc(C(=O)N3CCN(c4ccc(Cl)cc4)CC3)nc2C1,-9,92*
COc1cc(OC)c(/C=C2/SC(=Nc3ccc(C(=O)O)cc3)N(C)C2=O)cc1Br,-41,30
COc1cccc(C(=O)N2CCN=C2SCc2cccc(F)c2)c1OC,59*,-20
CC(=O)C1=C(C)NC(SCC(=O)c2ccccc2)=C(C#N)C1c1ccccc1Cl (stereo not drawn),-3,-57
COCCCN1COc2ccc3c(c2C1)OC(=Cc1ccc(OC)cc1)C3=O,-10,18
COc1ccc(N=Cc2cc3c(cc2[N+](=O)[O-])OCO3)cc1OC,-2,47
CC(NC(=O)C(=O)NCC1CCCO1)c1ccccc1 (stereo not drawn),-10,-12
CSc1nnc(-c2nn(C)c3c2CN(C(=O)c2ccc(C#N)cc2)CC3)n1C,-4,-2
CC(C)(C)Nc1c(-c2ccccn2)nc2ccc(Br)cn12,2,36
COc1ccc(C(=O)N2CCc3c(nc4cc(-c5ccccc5Cl)[nH]n4c3=O)C2)cn1,0,53*
COc1cc(N2CN=c3s/c(=C\c4ccccc4)c(=O)n3C2)cc(OC)c1OC,-8,35
CC(C)(C)N(CC#CC(O)(c1ccccc1)c1ccccc1)CCO,-12,5
COc1ccc2c(c1)CN(c1ccc(C)cc1)CO2,0,53*
Cc1cccc2c(C(N)=O)cc(=O)[nH]c12,-4,-2
Cc1c(Cl)c(C(F)(F)F)nn1CC(=O)Nc1ccc(Cl)c(Cl)c1,-1,100*
O=[N+]([O-])c1ccc(/C=C/S(=O)(=O)N2C=Cc3ccccc3C2c2c[nH]c3ccccc23)cc1 (stereo not drawn),2,57*
COc1ccc(-c2cc3nc(C)cc(Nc4ccc(C(N)=O)cc4)n3n2)cc1OC,12,22
